Experimental data from PubChem BioAssay (Tox21).
Values without a mark were called inactive. Records with an inconclusive call do not appear. Where a call stands in place of a potency, no number is given. Calls of active or inactive are those of the source. Unless noted, calls follow the shape of the dose curve; as a rule, active = well fitted curve in the direction sought with a large enough effect in the repeat runs; inconclusive = weak or mixed curves; inactive = no such curve, though single readings can be large; an effect the other way counts as inactive or inconclusive.

Legend:
[1] = qHTS assay to identify small molecule agonists of the hypoxia (HIF-1) signaling pathway - cell viability counter screen (AID 1224844; calls by dose curve; also: nearly all actives have a fitted effect of over 50% in size)
Outline: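 ME-180 HRE-bla cells, 2,000/well, 0.5% dialyzed FBS; 5 hr settle, 17 hr compound at 37C/5% CO2; CCF4-AM reporter read first, then CellTiter-Glo luminescence after 30 min RT.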

[2] = qHTS assay to identify small molecule agonists of H2AX (AID 1224845; active = well fitted activation curve with a large enough effect in the signal ratio in the repeat runs, not every such curve was filed as active; the % refers to the signal ratio; also: potency is read from the fitted curve at half-maximal effect)
Outline: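 Wild-type CHO-K1 cells plated overnight, then exposed 3 hr at 37C to compounds at 15 concentrations (0.76% DMSO). Lysed, then HTRF anti-pH2AX(S139)-cryptate/anti-H2AX-d2 detection after 24 hr at room temperature; emissions 665 and 620 nm.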

[3] = qHTS assay to identify small molecule agonists of the hypoxia (HIF-1) signaling pathway (AID 1224846; active = well fitted activation curve with a large enough effect in the signal ratio in the repeat runs, not every such curve was filed as active; the % refers to the signal ratio)
Outline: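 Cell line: CellSensor HRE-bla ME-180; 2,000 cells/well; 0.5% dialyzed FBS; 5 h preincubation; DMSO compound pin transfer; 17 h, 37C, 5% CO2; CCF4-AM added; bla FRET signal scored for activation.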

[4] = qHTS assay to identify small molecule agonists of H2AX - cell viability counter screen (AID 1224847; calls by dose curve; also: nearly all actives have a fitted effect of over 30% in size; also: potency is read from the fitted curve at half-maximal effect)
Outline: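 We seed wild-type CHO-K1 cells overnight, treat them for 3 hr at 37C with compounds in 15-concentration series, and quantify remaining viability by CellTiter-Glo luminescence.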

[5] = qHTS RealTime-Glo MT Cell Viability Assay in HepG2 cells - 24 hour (AID 1224867); also: nearly all actives have a fitted effect of over 50% in size
Outline: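 Luminescence read-out: viable HepG2 cells reduce a prosubstrate to a NanoLuc substrate, giving a signal proportional to live cell number. Reads taken at 0, 8, 16, 24, 32 and 40 h of compound exposure at 37 C.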

[6] = qHTS RealTime-Glo MT Cell Viability Assay in HEK293 cells - 32 hour (AID 1224868); also: top concentration of the series differs between compounds; nearly all actives have a fitted effect of over 50% in size
Outline: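 Nonlytic real-time viability readout: viable cells convert prosubstrate to NanoLuc substrate, giving luminescence proportional to live cell number. HEK293, 600 cells/well, compound added after 5 h, continuous culture at 37 C.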

[7] = A CellTox Green Cytotoxicity Assay to monitor cytotoxicity in HEK293 cells - 0 hour (AID 1224869); also: nearly all actives have a fitted effect of over 50% in size
Outline: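 Nonlytic real-time cytotoxicity: HEK293 + CellTox Green reagent plated, 5 h preincubation, pintool compound addition (23 nL in DMSO), 37 C for 40 h, fluorescence measured at successive time points.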

[8] = qHTS RealTime-Glo MT Cell Viability Assay in HepG2 cells - 40 hour (AID 1224870); also: nearly all actives have a fitted effect of over 50% in size; also: potency is read from the fitted curve at half-maximal effect
Outline: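 HepG2 cells mixed with RealTime-Glo MT reagents (NanoLuc plus cell-permeant prosubstrate) were seeded at 600 cells/well, incubated 5 h at 37 C/5% CO2, then pinned with compounds in DMSO; nonlytic luminescence tracked viability during 40 h treatment.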

[9] = qHTS assay to identify small molecule antagonists of the estrogen related receptor (ERR) signaling pathway from Tox21 library (AID 1224848); also: nearly all actives have a fitted effect of over 50% in size; also: potency is read from the fitted curve at half-maximal effect
Outline: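 Cells: ERR line, 2,000/well; 6 h preincubation 37 C/5% CO2. Cpd in DMSO via pin tool; 18 h, 37 C. ONE-Glo, 30 min RT, luminescence.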

[10] = qHTS assay to identify small molecule agonists of the estrogen related receptor (ERR) signaling pathway from Tox21 library (AID 1224849; calls by dose curve; also: nearly all actives have a fitted effect of over 15% in size); settings: ERR reporter cell line, ONE-Glo luciferase, 18 h; at 92.4 µM (top of the series) unless noted
Outline: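 ERR cells, 6 h pre-incubation 37 C/5% CO2; cpd in DMSO pinned; 18 h 37 C; ONE-Glo added, 30 min RT; luminescence read. Agonist mode, qHTS.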

Structure (SMILES) | Potency [1] | Potency [2] | outcome [3] | Potency [4] | Potency [5] | Potency [6] | Potency [7] | Potency [8] | Potency [9] | activity change, positive = activation [10]
CN(C)Cc1ccccc1 | inactive | inactive | inactive | inactive | inactive | inactive | inactive | inactive | – | –
CC1=C(O)C(=O)OC1C (configuration not stated) | inactive | inactive | inactive | inactive | inactive | inactive | inactive | inactive | – | –
COc1cc(C)ccc1C(C)C | inactive | inactive | inactive | inactive | inactive | inactive | inactive | inactive | inactive | -0.104%
CC/C=C\CCOC(=O)CCCCC | inactive | inactive | inactive | inactive | inactive | inactive | – | inactive | inactive | 5.28%
OC[C@H]1O[C@@H](O[C@H]2[C@H](O)[C@@H](O)[C@H](O)O[C@@H]2CO)[C@H](O)[C@@H](O)[C@H]1O | inactive | inactive | inactive | inactive | inactive | – | inactive | inactive | inactive | 4.49%
CC(C)(C)C1CCCCC1=O (configuration not stated) | inactive | inactive | inactive | inactive | inactive | inactive | inactive | inactive | – | –
Cc1ccsc1C(=CCCN1CCC[C@@H](C(=O)O)C1)c1sccc1C | inactive | inactive | inactive | inactive | inactive | inactive | inactive | inactive | – | –
COC(C)CCO (configuration not stated) | inactive | inactive | inactive | inactive | inactive | inactive | inactive | inactive | – | –
OCCN(CCO)c1ccccc1 | inactive | inactive | inactive | inactive | inactive | inactive | inactive | inactive | – | –
CCC/C=C/CO | inactive | inactive | inactive | inactive | inactive | inactive | inactive | inactive | – | –
CS(=O)(=O)c1ccc([C@@H](O)[C@@H](CF)NC(=O)C(Cl)Cl)cc1 | inactive | inactive | inactive | inactive | inactive | inactive | inactive | inactive | – | –
Nc1ccc2ccccc2c1S(=O)(=O)O | inactive | inactive | inactive | inactive | inactive | inactive | inactive | inactive | – | –
C=CCCCCCCCCO | inactive | inactive | inactive | inactive | inactive | inactive | inactive | inactive | – | –
Cc1cn([C@@H]2O[C@H](CO)[C@@H](O)[C@@H]2F)c(=O)[nH]c1=O | inactive | inactive | inactive | inactive | inactive | inactive | inactive | inactive | – | –
CO[Si](C)(C)OC | inactive | inactive | inactive | inactive | inactive | – | inactive | inactive | inactive | 4.8%
COC(=O)N[C@H](C(=O)N[C@@H](Cc1ccccc1)[C@@H](O)CN(Cc1ccc(-c2ccccn2)cc1)NC(=O)[C@@H](NC(=O)OC)C(C)(C)C)C(C)(C)C | inactive | 24.7 µM (active) | inactive | inactive | inactive | inactive | inactive | – | – | –
CCCOCCC | inactive | inactive | inactive | inactive | inactive | inactive | inactive | inactive | – | –
CC(=O)Nc1ccc(C)c(Cl)c1 | inactive | inactive | inactive | inactive | inactive | inactive | inactive | inactive | – | –
Cc1c[nH]c(=S)[nH]c1=O | inactive | inactive | inactive | inactive | inactive | inactive | inactive | inactive | – | –
CCCNC(C)(C)COC(=O)c1ccccc1 | inactive | inactive | inactive | inactive | inactive | – | inactive | inactive | inactive | 5.73% [at 42.5 µM]

Structure (SMILES) | Potency [1] | Potency [2] | outcome [3] | Potency [4] | Potency [5] | Potency [6] | Potency [7] | Potency [8] | Potency [9] | activity change, positive = activation [10]
CC(C)(C)c1cccc(O)c1 | inactive | inactive | inactive | inactive | inactive | – | inactive | inactive | inactive | 1.25%
CCN(CC)C(=O)N(CC)CC | inactive | inactive | inactive | inactive | inactive | inactive | inactive | inactive | – | –
O=CCCc1ccccc1 | inactive | inactive | inactive | inactive | inactive | inactive | inactive | inactive | – | 7.2%
O=[N+]([O-])c1nccn1CO[C@@H](CO)[C@H](O)CO | inactive | inactive | inactive | inactive | inactive | – | inactive | inactive | inactive | 7.4% [at 42.5 µM]
Cn1cnc2c(F)c(Nc3ccc(Br)cc3Cl)c(C(=O)NOCCO)cc21 | inactive | inactive | inactive | inactive | – | inactive | inactive | 674 nM (active) | inactive | -7.67% [at 42.5 µM]
O=c1[nH]cnc2c1ncn2[C@@H]1O[C@H](CO)[C@@H](O)[C@H]1O | inactive | inactive | inactive | inactive | inactive | – | inactive | inactive | inactive | 2.74% [at 42.5 µM]
O=C(O)[C@@H]1CSCN1 | inactive | inactive | inactive | inactive | inactive | inactive | inactive | inactive | – | –
C=Cc1ccccc1 | inactive | inactive | inactive | inactive | inactive | inactive | inactive | inactive | – | –
CCOC(=O)[C@H](CCc1ccccc1)N[C@@H](C)C(=O)N1Cc2cc(OC)c(OC)cc2C[C@H]1C(=O)O | inactive | inactive | inactive | inactive | inactive | inactive | inactive | inactive | – | –
COc1cc(Cl)ccc1Cl | inactive | inactive | inactive | inactive | inactive | inactive | inactive | inactive | – | –
CCOc1ccccc1N | inactive | inactive | inactive | 44.7 µM (active) | inactive | – | inactive | inactive | 12.1 µM (active) | -59%
COc1nc(C)nc(NC(=O)NS(=O)(=O)c2ccccc2OCCCl)n1 | inactive | inactive | inactive | inactive | inactive | – | inactive | inactive | inactive | -0.581%
NS(=O)(=O)c1cc(-c2nn[nH]n2)c(NCc2cccs2)cc1Cl | inactive | inactive | inactive | inactive | inactive | inactive | inactive | inactive | – | –
CC(=O)OC1C2(C)CCC(C2)C1(C)C (configuration not stated) | inactive | inactive | inactive | inactive | inactive | – | inactive | inactive | inactive | -1.44%
Cc1c(N)cccc1N | inactive | inactive | inactive | inactive | inactive | inactive | inactive | inactive | – | –
N#Cc1ccc(C(c2ccc(C#N)cc2)n2cncn2)cc1 | inactive | inactive | inactive | inactive | inactive | inactive | inactive | inactive | – | –
CCCCCCCCCCCCCCCCOP(=O)([O-])OCC[N+](C)(C)C | inactive | inactive | inactive | inactive | inactive | inactive | inactive | inactive | inactive | –
CCc1cc2cc(OC)c(OC)cc2c(Cc2ccccc2)n1 | inactive | inactive | inactive | inactive | inactive | – | inactive | inactive | inactive | -12.2% [at 42.5 µM]
O=C(O)C(=O)Cc1c[nH]c2ccccc12 | inactive | inactive | inactive | inactive | inactive | inactive | inactive | inactive | – | –
